Screens from PubChem.
An excerpt weighted towards active compounds, which were near 9.2% of everything screened.
Rab9 prom act = Rab9 promoter activation; Huh7 Rab9 promoter-luciferase reporter, luminescence, 24 h; AID 485297; Potency, µM (titrated, usually from 9.22 µM), for inactives: top-dose activation, negative = inhibition, hits mostly activators; actives 2.8% (n = 320,000); also: % of control where 0% means no effect; nearly all actives have a fitted effect of over 60% in size
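Luminescence read-out: Huh7 cells stably expressing Rab9-luciferase, treated 24 h with compound at 37 °C, then lysed with luciferase reagent for 10 min at ambient before reading.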
ELG1 DNA repair = inhibitors of ELG1-dependent DNA repair in HEK293T cells; HEK293T ELG1-luciferase reporter, luminescence, 16 h; DNA damage induced by 5-fluorouridine; Potency, µM (titrated, usually from 46.1 µM), without a hit: at the top dose activity change, negative = inhibition, most hits filed as inhibitors; actives 2.3% (n = 330,000); AID 504467; also: % is scaled to controls: 0 for no effect and ±100 for the full control effect; nearly all actives have a fitted effect of over 55% in size
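5-Fluorouridine DNA damage + compound/DMSO, 2,000 cells/well, 16 h, 37 °C/5% CO2. ONE-Glo, 30 min RT, luminescence. Readout = decrease in reporter signal.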
ELG1 genotoxic = induces genotoxicity in HEK293T cells with luciferase-tagged ELG1; HEK293T ELG1-luciferase reporter, luminescence, 16 h; Potency, µM (titrated, usually from 46 µM), for the others: at the highest dose activity change, positive = activation, usual class: activators; actives 1.3% (n = 330,000); AID 504466; also: % of control where 0% means no effect; nearly all actives have a fitted effect of over 60% in size
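Step 1: seed 2,000 HEK293T ELG1-luciferase cells per well. Step 2: add compound or DMSO, incubate 16 hr at 37 °C. Step 3: ONE-Glo, 30 min at room temperature, read luminescence.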
SMN2 splice enh = SMN2 splice variant enhancement; AID 1458; Potency, µM (titrated, usually from 46.1 µM), for the others: top-dose activity change, positive = activation, usual class: activators; HEK293 SMN2-luciferase splicing reporter, luminescence, 30-36 h; actives 2.8% (n = 210,000); also: % of control where 0% means no effect; nearly all actives have a fitted effect of over 55% in size
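HEK293 cells carry an SMN2 […]–luciferase reporter in which exon 7 inclusion puts luciferase in frame. Cells were plated 10-12 h before compound addition, then incubated 30-36 h at 37C. ONE-Glo luminescence was read; sodium butyrate at 4.5 mM final served as control.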
NPC1 prom act = NPC1 promoter activation. Huh7 NPC1 promoter luciferase reporter, 24 h. Potency, µM (top dose mostly 9.22 µM), for inactives: top-dose activation, actives largely listed as activators. actives 2.4% (n = 320,000); also: % of control where 0% means no effect; nearly all actives have a fitted effect of over 60% in size
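Huh7 reporter cells (NPC1 promoter driving luciferase) are dosed with compound for 24 h at 37 °C, 5% CO2; luciferase detection reagent is then added and luminescence measured after 10 min at ambient temperature.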
FLuc modulator = inhibits or activates purified firefly luciferase, miR-21 counter-screen | P08659 | purified FLuc, Km substrates, luminescence inhibition | Potency, µM (highest dose often 57.5 µM), for inactives: at the highest dose activity change, negative = inhibition, hits mostly inhibitors | actives 6.9% (n = 360,000);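 also: plate controls were vehicle for no effect and reference inhibitor for full effect; nearly all actives have a fitted effect of over 55% in size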
Target sequence (P08659 whole entry, looked up): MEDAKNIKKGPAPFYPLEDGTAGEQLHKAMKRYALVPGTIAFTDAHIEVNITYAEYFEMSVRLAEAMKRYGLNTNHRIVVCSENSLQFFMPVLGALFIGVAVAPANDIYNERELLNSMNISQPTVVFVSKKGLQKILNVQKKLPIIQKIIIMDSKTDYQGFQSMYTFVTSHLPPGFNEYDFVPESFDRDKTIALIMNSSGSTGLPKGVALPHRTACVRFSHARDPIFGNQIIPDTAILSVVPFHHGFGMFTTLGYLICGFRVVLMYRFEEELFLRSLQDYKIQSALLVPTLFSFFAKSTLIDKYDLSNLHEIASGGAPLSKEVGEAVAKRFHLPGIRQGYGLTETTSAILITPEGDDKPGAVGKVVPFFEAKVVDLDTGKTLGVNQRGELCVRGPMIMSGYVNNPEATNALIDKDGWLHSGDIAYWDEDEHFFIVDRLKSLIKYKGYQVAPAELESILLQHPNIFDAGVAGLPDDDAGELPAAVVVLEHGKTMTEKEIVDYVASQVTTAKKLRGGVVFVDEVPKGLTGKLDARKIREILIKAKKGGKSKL
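Biochemical qHTS of compounds, final roughly 60 µM downward over six points, against 10 nM purified firefly luciferase using Km concentrations of substrates (10 uM D-luciferin, 10 uM ATP) in Tris acetate pH 7.5 buffer; luminescence output.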
Starred values were filed as active, the others as inactive; ? = inconclusive; . = not tested or not shown; [ ] = remark or other dose. Calls follow the shape of the dose curve; as a rule, active = well fitted curve in the direction sought with a large enough effect; inconclusive = small, poorly fitted or top-dose-only effect, or another doubt; inactive = no such curve, though single readings can be large; an effect the other way counts as inactive or inconclusive. Potency is read from the fitted curve at half-maximal effect.

SMILES | Rab9 prom act | ELG1 DNA repair | ELG1 genotoxic | SMN2 splice enh | NPC1 prom act | FLuc modulator
Cc1ccc(S(=O)(=O)c2cnc(SCC(=O)Nc3ccc4c(c3)OCCO4)[nH]c2=O)cc1 | . | . | . | -3.4% | . | 10.7µM*
Cc1cc(C)cc(C(=O)NCC(=O)OCC(=O)c2cc(C)n(CC(F)(F)F)c2C)c1 | -3.4% | 2.2% | -2.2% | -11.0% | -3.9% | 6.0%
CCNC(=O)Nc1nc2ccccc2s1 | ? | ? | ? | 14.1µM* | 3.98µM* | 23.9µM*
COc1ccc(-c2sc3ccc(-c4ccc5c(c4)OCO5)cc3c2-c2ccc(OC)nc2)cc1 | . | 0.0% | -1.0% | . | . | .
O=C(O)[C@@H]1[C@@H](C(=O)O)[C@@]23CCCC2=C2CC[C@@]3(C(=O)O)[C@@]3(C(=O)O)C[C@@]213 | . | . | . | -7.1%[9.22 µM] | . | .
Cc1ccccc1C(=O)O/N=C(\c1ccccc1)c1ccccn1 | -0.5% | -9.3% | -1.8% | 20.3% | 0.5% | 21.3µM*
COc1ccc(CCN(C)C(=S)Nc2cccc(C)c2)cc1OC | -4.9% | -5.8% | 0.0% | . | 2.0% | 1.6%
COc1ccc2oc3ccccc3c(=O)c2c1 | -0.2% | -10.9% | -7.0% | . | -3.2% | 2.5%
CC(C)c1nc2oc3c(NCC4CCCO4)ncnc3c2c2c1CCC2 (centres undefined) | 12.0% | 16.4µM* | -3.3% | ? | -2.0% | 0.4%
CCOc1ccc(Nc2nc(Nc3ccc(O)cc3)nc(C)c2[N+](=O)[O-])cc1 | 2.5% | 14.4% | 0.5% | . | -3.6% | -5.2%
Clc1ccc(-n2c(Cc3ccccc3)nnc2SCc2nc(-c3cccs3)no2)cc1 | . | . | . | -16.7% | . | -2.7%
COc1cccc(/C=N/N2C(=O)NC3(CCCCC3)C2=O)c1O | -3.2% | -0.9% | 2.1% | -10.1% | 0.1% | 13.5µM*
COc1cc(OC)c(OC)cc1/C=C/C(=O)c1ccc(NS(=O)(=O)c2ccc(C)cc2)cc1 | -10.3% | 14.6µM* | -4.5% | -71.2% | -2.0% | 1.7%
Cc1cc(CNC(=O)c2cc(COc3ccc(F)c(F)c3)on2)nn1C | 1.26µM* | ? | ? | . | 2.82µM* | ?
O=C(C[C@H]1C/C=C\CC[C@@H](Cc2ccc(F)cc2)C(=O)OC[C@H]2CCCN2C1=O)N[C@H](CO)Cc1ccccc1 | . | 23.1µM* | -4.0% | . | . | .
O=C(Nc1ccc(N2CCCC2)c(Cl)c1)c1cccnc1 | 2.82µM* | ? | 5.0% | 15.8µM* | 3.16µM* | 12µM*
N#Cc1cnn2c(N)c(-c3ccc(Cl)cc3)cnc12 | 18.5% | 11.1% | 4.2% | 0.6% | 0.0% | -6.0%
CC(C)(C)NC(=S)NNC(=O)c1ccc2ncccc2c1 | 0.501µM* | ? | 24.1% | 14.1µM* | ? | ?
O=C(Nc1ccc2c(c1)CCC2)c1ccccc1Br | 1.58µM* | ? | 2.31µM* | . | 1.58µM* | 4.78µM*
COc1ccc(/C=N/Nc2nc3ccccc3[nH]2)cc1OC | ? | ? | 11.1% | 0.8%[1.84 µM] | ? | 7.57µM*
CCOC(=O)NC(=O)CSc1nc(C)cc(C(F)(F)F)c1C#N | 21.2% | ? | 12.7% | 2.8% | 21.9% | -12.2%[2.3 µM]
O=C(Nc1ccccn1)c1ccc(S(=O)(=O)N2CCCCCC2)cc1 | ? | ? | 9.2µM* | . | ? | 16.9µM*
Cc1cccc(C)c1C(OCCN(C)C)C1CCCCC1 (centres undefined) | 1.0% | -12.0% | -6.0% | -4.2% | -1.2% | -0.2%
O=[N+]([O-])c1ccccc1-c1cc(-c2ccccc2O)n[nH]1 | ? | ? | ? | 3.55µM* | 14.1% | 8.49µM*
COc1ccc(CNC(=O)CSc2nc3ccc(N)cc3s2)cc1 | 18.0% | 13.0% | 0.5% | 0.5% | -0.9% | ?
COCCCN=C1NN=C(c2cc(C)n(Cc3ccco3)c2C)CS1 | 10.2% | ? | 3.26µM* | ? | 6.31µM* | 2.69µM*
